# Rows were chosen to be rich in hits. Some 8.3% of all compounds tested hit in one or more screens of this group.
# FBPA Giardia inh: qHTS Assay for Inhibitors of Fructose-1,6-bisphosphate Aldolase from Giardia Lamblia | A8B2U2 | purified Giardia FBPA | Potency, µM (top dose mostly 59.6 µM), without a hit: at the top dose activity, negative = inhibition, usual class: inhibitors | 0.71% of 290,000 active | AID 2451, 2010; note: potency is the fitted concentration of half-maximal effect; nearly all actives have a fitted effect of over 55% in size
# Target sequence (A8B2U2 whole entry, looked up): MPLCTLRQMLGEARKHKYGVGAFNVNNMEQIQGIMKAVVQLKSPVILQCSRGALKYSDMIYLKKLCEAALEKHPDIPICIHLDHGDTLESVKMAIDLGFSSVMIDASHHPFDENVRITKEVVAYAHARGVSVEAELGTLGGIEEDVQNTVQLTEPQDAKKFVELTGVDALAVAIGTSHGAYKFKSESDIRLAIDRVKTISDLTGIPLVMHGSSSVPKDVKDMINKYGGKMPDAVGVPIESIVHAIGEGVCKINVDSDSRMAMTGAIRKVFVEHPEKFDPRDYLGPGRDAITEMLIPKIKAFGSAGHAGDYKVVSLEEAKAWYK
#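 40 nM FBPA preincubated 10 min at RT with compound (up to 57.5 uM final), then substrate plus GAPDH/TPI/NAD/arsenate coupling and diaphorase/resazurin added. Fluorescence read after 20 min at RT, 525/598 nm.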
# Marburg entry inh: qHTS for inhibitors of binding or entry into cells for Marburg Virus | 1.8% of 300,000 active | Potency, µM (titrated, usually from 37.8 µM), for the others: at the top dose activity change, negative = inhibition, actives largely listed as inhibitors | AID 540276, 2011 | Marburg virus pseudotyped entry inhibition, cell reporter; calls by dose curve; tested in HEK293 cells; note: potency is the fitted concentration of half-maximal effect
# Lassa entry inh: qHTS for Inhibitors of binding or entry into cells for Lassa Virus; Potency, µM (series often up to 37.9 µM), without a hit: at the top dose activity change, negative = inhibition, most hits filed as inhibitors; AID 540256, 2011; 1.2% of 300,000 active; Lassa virus pseudotype entry inhibition, cell reporter; calls by dose curve; tested in HEK293 cells; note: potency is the fitted concentration of half-maximal effect; nearly all actives have a fitted effect of over 50% in size
# HCMV inh: qHTS Assay for inhibitors of the human cytomegalovirus (HCMV); HFF cells, HCMV-luciferase reporter, 72 h; hits give low values; activity change, negative = inhibition, % at 57.5 µM; 4.5% of 410,000 active; AID 1259415, 2018; in the data active = activity change below about -60%; inconclusive = no clear call, values can overlap the other calls; inactive = above about -39%
#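 Human foreskin fibroblasts infected with luciferase-reporter HCMV at MOI 1 PFU/cell, compounds at two doses. Luciferase measured 72 h post infection; normalized to buffer-only basal and Salinomycin (10uM) controls.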
# FMDV inh: High Throughput Screening for Foot and Mouth Disease Virus Antivirals; FMDV antiviral cell-based qHTS; Potency, µM (top dose mostly 57.9 µM), for the others: at the highest dose activity change, negative = inhibition, hits mostly inhibitors; 1.2% of 410,000 active; AID 1159524, 2015; calls by dose curve; tested in HEK293T cells; note: read-out not given here; potency is the fitted concentration of half-maximal effect; nearly all actives have a fitted effect of over 45% in size
# HCV inhibitor: qHTS Assay for Inhibitors of Hepatitis C Virus (HCV). Huh7.5.1 HCVcc-Cre infection, luciferase reporter, 44 h. Potency, µM (titrated, usually from 41.8 µM), without a hit: at the highest dose activity change, negative = inhibition, usual class: inhibitors. 3.4% of 340,000 active. AID 651820, 2012; note: potency is the fitted concentration of half-maximal effect
#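 Seed cells (1,000/well) for 4 h; treat with compound and infect with HCVcc-Cre, moi about 0.5. Incubate 44 h, then detect luciferase activity.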
# The depositor's hits bear a star; ? = inconclusive; . = no result shown; ! = a repeat was not active; [ ] = another dose, or the depositor's remark. Unless noted, calls come from the whole dose curve; as a rule, active = well fitted curve in the direction sought with a large enough effect; inconclusive = small, poorly fitted or top-dose-only effect, or another doubt; inactive = no such curve, though single readings can be large; an effect the other way counts as inactive or inconclusive. % is set by controls: 0 for no effect and ±100 for the full control effect.
SMILES,FBPA Giardia inh,Marburg entry inh,Lassa entry inh,HCMV inh,FMDV inh,HCV inhibitor
CCCN(CCC)C(=O)Cn1c(=O)n(-c2cccc(C(F)(F)F)c2)c(=O)c2c(C)c(C)sc21,.,-15.6%[46.1 µM],-1.3%[46.1 µM],-1.7,-29.8%,.
O=[N+]([O-])c1ccc(C[n+]2ccc(Cc3ccccc3)cc2)cc1,?,-5.2%,-22.4%,-73.5*,-28.1%,4.9%
C/C(=N/O)C(=O)NCCCNCCCN(C)C,.,4.9%[46.1 µM],.,.,.,.
O=c1nccc(N/N=C/c2ccccc2O)[nH]1,5.1%,5.62µM*,?,-90.9*,6.8%,?
CCOC(=O)c1sc2ncc([N+](=O)[O-])cc2c1N,2.5%,-6.6%,.,-4.9,40.7%,-13.1%
CCCNS(=O)(=O)c1ccc(OCC(=O)N2CCN(Cc3ccccc3)CC2)cc1,4.6%,?,18.3µM*,-37.0,0.0%,-14.2%
COc1cccc(C2c3c(-c4ccccc4O)n[nH]c3C(=O)N2CCc2ccc(OC)c(OC)c2)c1 (stereo not drawn),.,7.08µM*,?,-25.7,-7.6%,.
CCCCCCN1C[C@@H](n2cc(-c3ccc(F)cc3)nn2)[C@H](O)C[C@@H]1c1ccc(Cl)cc1,.,.,.,-94.7*,?,.
COc1ccc(/C=N/NC(=O)c2ccc(CSc3nc(C)cc(C)n3)cc2)cc1O,-15.4%,-23.0%,-2.6%,-65.7*,?,?
Cc1[nH]c2c(F)cccc2c1CC(=O)NCCN1Cc2ccccc2OC(C)C1 (stereo not drawn),.,.,.,.,8.6%,.
COc1ccc(NC(=O)C2CCCN(S(=O)(=O)c3ccc4c(c3)CCCN4C(C)=O)C2)cc1Cl (stereo not drawn),.,-10.1%[46.1 µM],?,?,?,2.51µM*
CCCCOc1ccc(-c2c(C#N)c(N)nc(SCC(N)=O)c2C#N)cc1,-3.1%,?,4.47µM*,33.3,?,5.01µM*
Cc1ccc(C(=O)Nc2c(-c3cccs3)nc3cc(C)ccn23)cc1,-2.1%,?,19.2%,-8.0,-3.1%,0.7%
COc1ccc2c(c1)sc1ncc(C(=O)NCc3cccc(Cl)c3)c(=O)n12,.,-10.5%[46.1 µM],.,5.8,-0.5%,.
COc1ccc([C@]23Cc4cc(C#N)ccc4C(O2)C2=C(CC4(CCCCC4)OC2=O)O3)cc1,7.2%[12.9 µM],.,.,.,.,.
COc1ccc(NC(=O)CSc2ccc3c4c(cccc24)C(=O)c2ccccc2-3)cc1,-0.5%,?,?,?,19.9%,?
COc1cc(NC(=O)C2CCN(S(=O)(=O)c3c(C)noc3/C=C/c3cccs3)CC2)cc(OC)c1,.,-13.6%[46.1 µM],13.8%[46.1 µM],-3.6,-18.2%,.
O=C(c1ccccc1)c1sc(N2CCOCC2)nc1-c1ccccc1,-1.4%,?,?,26.0,?,-19.5%
O=C(Nc1ccc2oc(-c3cccnc3)nc2c1)c1ccc([N+](=O)[O-])o1,0.7%,?,?,-11.9,-26.6%,2.51µM*
O=S(=O)(CCN1CCOCC1)c1ccc(Cl)cc1,.,-25.1%,-17.3%,17.2,-19.4%,11.4%
COc1ccc(C(=O)Nc2sc3c(c2C(=O)O)CC(C)(C)OC3)cc1,-17.8%,4.47µM*,?,0.0,-17.1%,-14.5%
COc1ccccc1C(=O)NCCn1cc(SCc2ccc(C)cc2)c2ccccc21,.,?,?,-15.3,?,.
CCC/C=C/C1C(=O)C2OC2C2(OCC(CC)(CC)CO2)C1CO (stereo not drawn),0.7%[12.9 µM],.,.,.,.,.
CCOc1ccccc1/C=N/Nc1nc(C)cc(=O)[nH]1,-13.2%,.,.,.,-9.8%,-6.1%
CCc1ccc(CN(C(=O)COc2c(C)cccc2C)C2CCS(=O)(=O)C2)cc1 (stereo not drawn),-8.2%,.,.,-108.7*,14.1%,-21.2%
SMILES,FBPA Giardia inh,Marburg entry inh,Lassa entry inh,HCMV inh,FMDV inh,HCV inhibitor
COc1ccc(NC(=S)N(CCc2c(C)[nH]c3ccc(C)cc23)Cc2cccs2)cc1,-1.0%,?,?,-29.7,-6.6%,?
N#Cc1c(NC(=O)CCCC(=O)O)sc2c1CCCCC2,-1.9%,1.16µM*,8.2µM*,-7.6,0.0%,1.1%
Cc1ccc(CC(=O)Nc2nc3ccccc3s2)cc1,-0.5%,?,?,-4.9,26.8%,-16.0%
CCCCNC(=O)N[C@H]1CC[C@@]23CCCN2C(=O)CCC[C@H]3[C@H]1CCC,.,.,.,5.0,.,.
O=C(CCCCCn1c(=O)[nH]c2ccccc2c1=O)NCCCN1CCN(c2ccccc2F)CC1,5.4%,?,-8.2%,6.5,?,12.6µM*
CC(=O)Oc1ccc(N(C(C)=O)S(=O)(=O)c2ccc3ccccc3c2)cc1,6.4%,.,.,-70.9*,9.7%,?
CC(C)Cn1c(N)c(C(=O)COC(=O)c2ccccc2Cl)c(=O)n(C)c1=O,-3.0%,.,.,-17.1,?,?
CCOC(=O)c1ccc(NC(=O)c2ccc(C)c(S(=O)(=O)N3CCOCC3)c2)cc1,-8.6%,2.82µM*,?,?,14.1µM*,5.01µM*
O=C1CC(Sc2nnc(-c3ccccc3O)o2)C(=O)N1c1ccccc1 (stereo not drawn),1.8%,-6.5%,9.2µM*,-31.7,.,25.0%
C=CCOC(=O)C1=C(C)NC(SCC(=O)Nc2ccc(C)c(Cl)c2)=C(C#N)C1c1ccco1 (stereo not drawn),3.1%,10µM*,-24.5%,?,-12.4%,6.31µM*
O=C(Nc1ccc2oc(-c3cccnc3)nc2c1)c1ccc(Br)o1,-25.0%,-10.7%,4.2%,3.9,-28.3%,-1.4%
O=C(Nc1ccc(N2CCCCCC2)cc1)c1cccc(S(=O)(=O)N2CCOCC2)c1,.,?,?,-73.7*,?,2.51µM*
N#Cc1cccc(-c2cncnc2NCc2cccs2)c1,11.9%,.,.,.,-12.7%,.
CC1CCCCN1CCNC(=O)c1ccc2c(=O)n(Cc3ccc(Cl)cc3)c(=S)[nH]c2c1 (stereo not drawn),.,?,?,-27.3,-11.4%,2.24µM*
COc1ccc(-c2oc3ccc(-c4cc(OC)c(OC)c(OC)c4)cc3c2C(=O)c2ccc(OC)nc2)cc1,7.4%,.,.,-99.0*,-15.8%,48.4%
CCCOc1ccc(-c2nnc(-c3ccco3)o2)cc1,12.4%,?,8.2µM*,12.3,?,7.4%
CC(=O)N1Cc2cc(C(=O)NCC(F)(F)F)nc(-c3cccc(-c4cccnc4)c3)c2[C@@H]1CCO,.,.,.,-81.2*,-14.5%,.
O=C(CCl)c1ccc(Cc2ncc(C(F)(F)F)cc2Cl)s1,0.0%,0.6%[46.1 µM],-25.9%,5.9,25.1µM*,-19.9%
COC(=O)C1=CO[C@@H](C)[C@@H]2CN3CC[C@]4(C(=O)Nc5c4ccc(OC)c5OC)[C@H]3C[C@H]12,0.6%,.,.,.,-14.3%,.
Cc1cc(C)cc(N2CCn3c2nc2c3c(=O)n(CCc3ccccc3)c(=O)n2C)c1,.,.,?,8.7,-28.8%,.
O=C([O-])c1cc(-c2ccccc2)cc(-c2ccccc2)[n+]1Cc1ccccc1,.,.,.,-78.9*,.,-5.9%

# Screens deposited in PubChem by National Center for Advancing Translational Sciences (NCATS).
